Records with an inconclusive call do not appear. Unmarked numbers belong to inactive results. Calls follow the shape of the dose curve; as a rule, active = well fitted cell-killing curve with a large enough effect in the repeat runs; inconclusive = weak or mixed curves, or effect the other way; inactive = flat fitted curve, though single readings scatter.
assay: qHTS assay to identify small molecule agonists of the androgen receptor (AR) signaling pathway in the presence of an antagonist - cell viability counter screen (AID 1259379); conditions: MDA-kb2 viability, CellTiter-Fluor, 16 h; series mostly up to 92.4 µM; activity change, negative = cytotoxicity: at the top concentration; also: nearly all actives have a fitted effect of over 25% in size
Text: National Center for Advancing Translational Sciences [NCATS]
NIH Chemical Genomics Center [NCGC]
U.S. Environmental Protection Agency [EPA]
National Institutes of Environmental Health Sciences [NIEHS]
National Toxicology Program [NTP]
U.S. Food and Drug Administration [FDA]
Androgen receptor (AR) is an important member of nuclear receptor family. Its signaling plays a critical role in AR-dependent prostate cancer and other androgen related diseases. Considerable attention has been given in the past decades to develop methods to study and screen for the environmental chemicals that have the potential to interfere with metabolic homeostasis, reproduction, developmental and behavioral functions. Therefore AR binding assay for screening against androgen agonists and antagonists can be used to identify potential endocrine disruptors.
MDA-kb2 cells (from ATCC, deposited by Wilson et al.) are human breast carcinoma cells that were stably transfected with a luciferase reporter gene under control of the MMTV promoter that contains response elements for both androgen receptor (AR) and glucocorticoid receptor (GR). This particular screening for measuring luciferase reporter gene activity using MDA-kb2 cells against Tox21 10K library compounds is a confirmation study on agonist mode screening in the presence of AR-antagonist compound (Nilutamide) at 3.0uM final concentration. The cytotoxicity of the compounds was tested in parallel by measuring the cell viability using CellTiter-Fluor assay system (Promega, Madison, WI) in the same wells.
Tox21 Assay Protocol Summary:
MDA-kb2 cells (cells cultured without CO2) were dispensed at 3,000 cells/well in 4uL of culture medium into white wall/solid-bottom 1536-well plates (Corning Life Sciences, Corning, NY) using a Multidrop Combi (Thermo Fisher Scientific Inc., Waltham, MA) dispenser. The assay plates were incubated at 37C and 0% CO2 for 5hr. One uL of 3.0uM (final concentration) Nilutamide or assay buffer was added using two separate tips of Flying Reagent Dispenser (FRD, Aurora Discovery, San Diego, CA). Then 23nL of compounds dissolved in DMSO at 15 concentrations and positive controls were transferred to the assay plates using a Pintool station (Wako, San Diego, CA). The assay plates were incubated at 37C and 0% CO2 for 16 hr. After 15hr incubation at 37C, 1uL/well CellTiter-Fluor reagent (Promega Corporation) was added to each well of the assay plates using FRD. After 1hr incubation at 37C and 0% CO2, the fluorescence signal was measured using a ViewLux plate reader (PerkinElmer, Shelton, CT).
% is scaled to controls: 0 for no effect and ±100 for the full control effect.

Compound | activity change, negative = cytotoxicity
Cc1ccc2c(c1)OCC(=O)CO2 | 4.39%
O=C(O)Cc1ccc(Cl)cc1Cl | -1.68%
NS(=O)(=O)c1ccc(NC(=O)CCC(=O)O)cc1 | 5.41% [at 42.5 µM]
CC(C)(C)c1nnc(NS(=O)(=O)c2ccc(N)cc2)s1 | 3.91% [at 42.5 µM]
CCCCCCCCCCCCCC | -0.428%
CC(C)N(c1ccccc1)C(C)C | 0.194%
C=C(C)C(=O)OCCN(CC)CC | 1.94%
OCCN(CCO)c1cccc(Cl)c1 | -2.25%
CC(=O)N[C@@H](CCC(=O)O)C(=O)O | -0.889% [at 42.5 µM]
CC[C@H](C)C(=O)O[C@H]1C[C@H](O)C=C2C=C[C@H](C)[C@H](CC[C@@H](O)C[C@@H](O)CC(=O)O)[C@H]21 | 0.345%
CC(C)NCC(O)COc1ccc(COCCOC(C)C)cc1 (stereo not given) | -0.188% [at 42.5 µM]
CCCN1C[C@H](CSC)C[C@@H]2c3cccc4[nH]cc(c34)C[C@H]21 | 0.647% [at 42.5 µM]
CCCCCCN | 1.52%
COc1ccc2c(c1)C(=O)N(CCc1ccc(S(=O)(=O)NC(=O)NC3CCCCC3)cc1)C(=O)C2(C)C | 2.32% [at 42.5 µM]
C[Si](C)(C)C | 2.82%
NS(=O)(=O)c1cc2c(cc1Cl)CN(C1CCCCC1)C2=O | -0.124% [at 42.5 µM]
COc1cc2c(cc1OC)C(=O)CC2 | -0.753% [at 42.5 µM]
C=C1CC/C=C(\C)CC[C@@H]2[C@@H]1CC2(C)C | 2.28%
NCCS | 0.156% [at 42.5 µM]
OCCCCC(O)CO (stereo not given) | -1.12%

Compound | activity change, negative = cytotoxicity
O=C(OCC(COC(=O)c1cccnc1)(COC(=O)c1cccnc1)COC(=O)c1cccnc1)c1cccnc1 | 0.45% [at 42.5 µM]
CN(C)CCOCCO | -0.209%
O=C1O[C@@H]2[C@@H](O)[C@H](O)O[C@@H]2[C@H]1O | -1.9%
CCN(CC)CC(=O)Nc1c(C)cccc1C | -0.917% [at 42.5 µM]
CCCOC(OCCC)OCCC | 2.32%
Cc1cccc(C)c1OCC(C)N (stereo not given) | 2.43% [at 42.5 µM]
CC(C)CC(C)CC(C)CC(C)COC(=O)c1ccccc1C(=O)OCC(C)CC(C)CC(C)CC(C)C (stereo not given) | -3.06%
CCOCCOCCOCC | 3.25%
N#Cc1ccc(C(=O)O)cc1 | -1.99%
O=C(O)C(=O)Cc1ccccc1 | 0.0674%
COc1ccc(S(=O)(=O)N2c3ccc(Cl)cc3[C@@](O)(c3ccccc3Cl)[C@H]2C(=O)N2CCC[C@@H]2C(N)=O)cc1OC | 3.25% [at 42.5 µM]
Cc1ccc(S(=O)(=O)O)c(C)c1 | 1.09%
O=C(CCNNC(=O)c1ccncc1)NCc1ccccc1 | -0.492% [at 42.5 µM]
COc1ccc(Br)c(C)c1 | 0.824%
CCOC(=O)c1ncn2c1CN(C)C(=O)c1cc(F)ccc1-2 | -1.86% [at 42.5 µM]
CC(=O)Nc1cccc(C)c1 | -6.56%
CCOC(=O)CC(=O)c1ccccc1 | 0.0052%
O=C(OCc1ccccc1)C(=O)OCc1ccccc1 | 1.71%
CC(C)(C)c1n[nH]c(=S)n(N)c1=O | -1.05%
C[C@@H](Oc1ccc(CNC(=O)c2cccnc2Oc2ccc3c(c2)OCO3)c(F)c1)C(=O)O | -1.97%

From PubChem BioAssay (Tox21)
